Bioassay records: PubChem, National Center for Advancing Translational Sciences (NCATS)
Hits are enriched below; roughly 3.9% of the tested compounds scored in any of these assays.
FH mod – Identification of activators of human fumarate hydratase by quantitative high-throughput screening; Fumarate hydratase, mitochondrial (Homo sapiens), P07954; Potency, µM (series often up to 79.9 µM), actives largely listed as inhibitors; FH coupled MDH/diaphorase resazurin fluorescence, 15 min; 54,000 compounds, 0.22% hits; further: the screen sought activators but most active calls are inhibition curves; nearly all actives have a fitted effect of over 45% in size
NTMT1 inh – Primary qHTS for Inhibitors of N-terminal methyltransferase 1 (NTMT1): MTaseGlo Assay. Potency, µM (doses to about 114 µM), hits mostly inhibitors. N-terminal Xaa-Pro-Lys N-methyltransferase 1 (Homo sapiens), Q9BV86. NTMT1 MTase-Glo SAH luminescence, purified enzyme. AID 1645870, 2021. 59,000 compounds, 2.5% hits; further: nearly all actives have a fitted effect of over 65% in size
p53null 39C kill – qHTS Screen for Compounds that Selectively Target Cancer Cells with p53 Mutations: Cytotoxicity of p53 Null Cells at the Nonpermissive Temperature; Potency, µM (top dose mostly 46.1 µM), usual class: cytotoxic; H1299 p53-null (neo) cells, 39C, ATPlite viability, 24 h; AID 904, 2007; 55,000 compounds, 0.97% hits; further: nearly all actives have a fitted effect of over 50% in size
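Temperature-shift cytotoxicity format: compound titrations on p53-null or A138V-expressing H1299 cells held 24 hr at 39C, cell ATP then measured, AC50 from Hill model.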
p53null 32C kill – qHTS Screen for Compounds that Selectively Target Cancer Cells with p53 Mutations: Cytotoxicity of p53 Null Cells at the Permissive Temperature; 55,000 compounds, 0.62% hits; H1299-neo p53 null cells, ATP luminescence, 24 h, 32C; AID 903, 2007; Potency, µM (titrated, usually from 46.1 µM), most hits filed as cytotoxic; further: nearly all actives have a fitted effect of over 55% in size
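Overnight 37C seeding (600 cells/well) of H1299-neo preceded a 24 hr, 32C exposure to compounds up to 46 uM. ATP levels, read by luminescence after 20 min at RT, indicated surviving cells.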
GALC G270D up – A Novel Cell-Based Assay to Identify Small Molecules for B -Galactocerebrosidase; AID 1159614, 2016; 145M-Twi-hGALC-G270D cells, HMU-beta-Gal fluorescence, 48 h; 45,000 compounds, 0.1% hits; Potency, µM (doses to about 57.5 µM), usual class: activators; P54803; further: nearly all actives have a fitted effect of over 65% in size
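qHTS, 1536-well; 145M-Twi-hGALC-G270D cells (WT line also made) in DMEM/F12 + 10% FBS; compound incubation on live cells; HMU-β-gal 0.1 mM final, pH 5.2, NaTC; carbonate stop; fluorescence increase = enhanced residual activity.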
GPR32 ag – qHTS for Agonists of Human Resolvin D1 Receptor DRV1 | activation, % at 76.9 µM | 48,000 compounds, 2.5% hits | Probable G-protein coupled receptor 32 (Homo sapiens), O75388 | CHO-K1 GPR32 beta-arrestin PathHunter luminescence, 90 min; zero percent set by DMSO-only wells;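 active means activation of at least 60% and not above a set upper limit, about 1 call in 100 departs from these limits; inconclusive means activation of 40% to 60%, or above that upper limit; inactive means activation under 40%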
Target sequence (O75388 whole entry, looked up): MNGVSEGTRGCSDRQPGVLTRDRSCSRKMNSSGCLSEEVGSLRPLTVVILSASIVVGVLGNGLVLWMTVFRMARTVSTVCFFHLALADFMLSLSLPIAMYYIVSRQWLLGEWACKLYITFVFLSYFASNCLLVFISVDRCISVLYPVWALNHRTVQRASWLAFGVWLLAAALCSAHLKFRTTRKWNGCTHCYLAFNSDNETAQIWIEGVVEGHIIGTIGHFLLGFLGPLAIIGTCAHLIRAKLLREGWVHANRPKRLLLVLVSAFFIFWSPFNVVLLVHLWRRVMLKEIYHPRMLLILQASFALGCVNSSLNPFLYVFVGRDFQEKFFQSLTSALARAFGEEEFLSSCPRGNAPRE
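Luminescent readout of beta-Gal complementation quantifies ligand-induced beta-arrestin association with GPR32 in CHO-K1 cells; 90 min compound incubation at 37 °C, detection 1 h at room temperature.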
DYRK1A inh-1 – Assay for Inhibitors of Dual-Specificity Tyrosine-(Y)-Phosphorylation Regulated Kinase 1A (Kinase-Glo assay); 100 compounds, 80% hits; recombinant DYRK1A, Kinase-Glo ATP depletion luminescence; shares compounds with NTMT1 inh; Potency, µM (doses to about 76.9 µM), hits mostly inhibitors
CLK4 inh-1 – Confirmation Assay for Inhibitors of CDC-like Kinase 4 (Kinase-Glo Assay): SAR round 2; 90 compounds, 90% hits; AID 493204, 2011; recombinant Clk4, Kinase-Glo ATP luminescence, 4.5 h; Potency, µM (doses to about 76.9 µM), actives largely listed as inhibitors; shares compounds with NTMT1 inh
CLK4 inh-2 – Kinase Inhibition Study on Inhibitors of CDC-like Kinase 4 (Reaction Biology data): SAR round 2. shares compounds with NTMT1 inh. 65 compounds, 100% hits. AID 504421, 2011. Reaction Biology kinase assay, 10 uM ATP. Potency, µM, hits mostly inhibitors; calls by dose curve
DYRK1A inh-2 – Kinase Inhibition Study on Inhibitors of Dyrk1a (Reaction Biology data). Reaction Biology kinase assay, 10 uM ATP. Potency, µM, usual class: inhibitors. shares compounds with NTMT1 inh. 65 compounds, 90% hits;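 active means compounds that showed inhibition of Dyrk1a and received a fitted potency; inactive means compounds that showed no inhibition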
CLK2 inh – Kinase Inhibition Study on Inhibitors of CDC-like Kinase 2 (Reaction Biology data); Reaction Biology kinase assay, 10 uM ATP; shares compounds with NTMT1 inh; 65 compounds, 90% hits; Potency, µM, actives largely listed as inhibitors;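 active means compound that inhibits Clk2 kinase in the dose series, with an IC50 potency reported; inactive means no inhibition seen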
CLK3 RBC – Kinase Inhibition Study on Inhibitors of CDC-like Kinase 3 (Reaction Biology data); shares compounds with NTMT1 inh; 65 compounds, 40% hits; recombinant CLK3 kinase assay, 10 uM ATP; Potency, µM, hits mostly inhibitors;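 active means compounds that inhibited Clk3 enough in the ten-dose series to give a half-maximal potency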
DYRK1B inh – Kinase Inhibition Study on Inhibitors of Dyrk1b (Reaction Biology data); 65 compounds, 80% hits; shares compounds with NTMT1 inh; Recombinant Dyrk1b kinase assay, 10 uM ATP; AID 504429, 2011; Potency, µM, hits mostly inhibitors;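 active means compounds whose dose response shows an inhibitor phenotype against the kinase Dyrk1b; inactive means compounds showing no inhibitor phenotype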
CLK1 RBC – Kinase Inhibition Study on Inhibitors of CDC-like Kinase 1 (Reaction Biology data); shares compounds with NTMT1 inh; recombinant Clk1 kinase assay, 10 uM ATP; Potency, µM, usual class: inhibitors; 65 compounds, 90% hits; AID 504430, 2011;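 active means compounds that block the splicing kinase Clk1 enough to give a fitted half-inhibition concentration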
NNMT inh – Counterscreen qHTS for Inhibitors of N-terminal methyltransferase 1 (NTMT1): NNMT MTaseGlo assay | shares compounds with NTMT1 inh | NNMT MTase-Glo luminescence, SAH detection | Potency, µM (series often up to 57.1 µM), most hits filed as inhibitors | 120 compounds, 10% hits | AID 1645878, 2021
Target sequence (P40261 whole entry, looked up): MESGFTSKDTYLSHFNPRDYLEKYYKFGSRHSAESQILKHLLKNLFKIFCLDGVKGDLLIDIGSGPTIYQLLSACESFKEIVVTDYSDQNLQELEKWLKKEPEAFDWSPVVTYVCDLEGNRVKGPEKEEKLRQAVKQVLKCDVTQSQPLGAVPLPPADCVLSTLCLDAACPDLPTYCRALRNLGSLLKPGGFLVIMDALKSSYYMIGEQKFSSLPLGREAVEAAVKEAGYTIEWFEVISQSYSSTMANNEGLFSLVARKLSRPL
Numbers stand for hits; n = inactive; u = inconclusive; x = no result shown; ! = repeats disagree; [ ] = remark or other dose. Unless noted, the call rests on the fitted dose curve; in most records, active means well fitted curve in the direction sought with a large enough effect; inconclusive means small, poorly fitted or top-dose-only effect, or another doubt; inactive means no such curve, though single readings can be large; an effect the other way counts as inactive or inconclusive.

SMILES	FH mod	NTMT1 inh	p53null 39C kill	p53null 32C kill	GALC G270D up	GPR32 ag	others
Cc1nc(CNc2ncnc3ccc(-c4ccoc4C)cc23)cs1	x	n	x	x	x	x	DYRK1A inh-1=7.3µM
O=C(O)c1ccc(O)c2ncc(N3CCCCC3CCc3ccccn3)cc12 (stereo not drawn)	x	n	x	x	x	x
CCOc1cc(CNC(=O)Cn2c(-c3cccs3)cc3cc(F)ccc32)ccc1OC	n	n	n	n	n	n
CNc1nc(Nc2cnn([C@H]3CCN(C4COC4)C[C@@H]3F)c2Cl)ncc1C(F)(F)F	n	n	x	x	x	x
Nc1ncnc2c1ncn2[C@H]1CCCO1	n	n	x	x	x	x
CC(C)c1ccc(NC(=O)C2CCCN(S(=O)(=O)c3cccc4nonc34)C2)cc1 (stereo not drawn)	n	n	u	n	n	n
O=C(Nc1ccn(Cc2ccc(O)cc2C(F)(F)F)n1)c1c(F)cccc1F	n	u	x	x	x	x
Cc1ccsc1CN(C)c1ncnc2ccc(-c3ccc([C@@H](C)O)o3)cc12	x	8.9µM!	x	x	x	x	CLK4 inh-1=0.16µM
c1nc(NCC2CCCCC2)c2cc(-c3ccc4c(c3)OCO4)ccc2n1	x	u	x	x	x	x	CLK4 inh-1=0.073µM;CLK4 inh-2=0.15;DYRK1A inh-2=0.19µM;CLK2 inh=0.86µM;CLK3 RBC=5.3µM;DYRK1B inh=1.1µM;CLK1 RBC=0.51µM
O=C(O)c1ccc(-c2ccc3ncnc(NCC4CCCO4)c3c2)o1 (stereo not drawn)	x	n	x	x	x	x	CLK4 inh-1=0.82µM;CLK4 inh-2=3.4;DYRK1A inh-2=30µM;CLK2 inh=20µM;CLK3 RBC=n;DYRK1B inh=12µM;CLK1 RBC=44µM
C=C1CC2C(C)(CCC(=O)O)C(C(C)(C)O)CCC2(C)C2(C(=O)OC)C(=O)C(C)(O)C(=O)C12C (stereo not drawn)	n	n	x	x	x	x
COc1ccc2cc3c(NC(=O)c4ccco4)nn(C)c3nc2c1	n	n	x	x	x	x	NNMT inh=n
Nc1ncnc2c1nc(N)n2[C@@H]1O[C@H](CO)[C@@H](O)[C@H]1O	n	n	x	x	x	x	NNMT inh=n
Cc1ccc(NC(=O)N2CCN(c3nc(N)nc4sc(-c5cccnc5)nc34)CC2)cc1	n	n	x	x	x	x	NNMT inh=n
Cc1ccc(CN(C)c2ncnc3ccc(-c4ccc(C(=O)O)o4)cc23)o1	x	n	x	x	x	x	CLK4 inh-1=0.52µM
Cc1ccc(C)c(NC(=O)CN(CCc2ccccc2)S(=O)(=O)c2ccccc2)c1	u	n	n	n	n	n
Cc1nc(CNc2ncnc3ccc(-c4oc(-c5ccccc5)nc4C)cc23)cs1	x	u	x	x	x	x	DYRK1A inh-1=u
O=C(O)c1ccc(-c2ccc3ncnc(NCc4nccs4)c3c2)o1	x	n	x	x	x	x	CLK4 inh-1=0.92µM;CLK4 inh-2=1.9;DYRK1A inh-2=41µM;CLK2 inh=27µM;CLK3 RBC=n;DYRK1B inh=18µM;CLK1 RBC=39µM
CCS(=O)(=O)N1CCc2cc(C(=O)Nc3cccc(NC(C)=O)c3)ccc21	n	n	n	n	n	n
OCc1ccc(-c2ccc3ncnc(NCC4CCCO4)c3c2)o1 (stereo not drawn)	x	x	x	x	x	x	CLK4 inh-2=13;DYRK1A inh-2=n;CLK2 inh=n;CLK3 RBC=n;DYRK1B inh=45µM;CLK1 RBC=50µM
Cc1nc(CNc2ncnc3ccc(-c4sc(C)nc4C)cc23)cs1	x	u	x	x	x	x	DYRK1A inh-1=8.2µM
Cc1ccccc1CSc1cn(CCNC(=O)c2cccs2)c2ccccc12	n	n	x	x	n	n
COc1cccc(C(=O)NCCc2sc(-c3cccc(C)c3)nc2C)c1	n	n	n	n	n	n
Cc1nc2nc(C)c(CCC(=O)NCc3cccc(Cl)c3)c(C)n2n1	n	n	n	n	n	n
Cc1cnc(Nc2ccc(F)cc2Cl)nc1-c1c[nH]c(C(=O)NC(CO)c2cccc(Cl)c2)c1 (stereo not drawn)	n	n	x	x	x	x	NNMT inh=n
O=c1[nH]c2ccccc2n1CCN1CCN(c2cccc(C(F)(F)F)c2)CC1	n	n	x	x	x	x
COc1ccc2nc(-c3cc(OC)c(OC)c(OC)c3)cc(C(=O)NCC(=O)Nc3ccc(C(C)=O)cc3)c2c1	n	n	x	x	x	x	NNMT inh=u
